Measured values: PubChem BioAssay (NCATS)
Inconclusive results are not listed. The source made the active and inactive calls. The call rests on the fitted dose curve; in most records, active means well fitted cell-killing curve with a large enough effect; inconclusive means small, poorly fitted or top-dose-only effect, or effect the other way; inactive means no such curve, though single readings can be large or run the other way.

Experiments:
[1] = Quantitative High-Throughput drug screen in 47 multiple myeloma cell lines against the NCATS MIPE library collection: MM1R_ATCC cell viability assay (AID 1918981); further: nearly all actives have a fitted effect of over 35% in size
Procedure, shortened: (§1)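 Readout: median RLU from CellTiter-Glo after 5 min at room temperature. Preceding step was 48 h drug treatment of 500 cells/well at 37 °C, 5% CO2, with DMSO-only and media-only control wells.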

[2] = Quantitative High-Throughput drug screen in 47 multiple myeloma cell lines against the NCATS MIPE library collection: LP1_DSMZ cell viability assay (AID 1918982); further: nearly all actives have a fitted effect of over 35% in size
Procedure, shortened: as §1

[3] = Quantitative High-Throughput drug screen in 47 multiple myeloma cell lines against the NCATS MIPE library collection: KMS28PE_JCRB cell viability assay (AID 1918983); further: nearly all actives have a fitted effect of over 35% in size
Procedure, shortened: as §1

[4] = Quantitative High-Throughput drug screen in 47 multiple myeloma cell lines against the NCATS MIPE library collection: KMS34_JCRB cell viability assay (AID 1918985); further: nearly all actives have a fitted effect of over 40% in size
Procedure, shortened: as §1

[5] = Quantitative High-Throughput drug screen in 47 multiple myeloma cell lines against the NCATS MIPE library collection: OCIMY5_PLB cell viability assay (AID 1918988); further: nearly all actives have a fitted effect of over 65% in size
Procedure, shortened: as §1

[6] = Quantitative High-Throughput drug screen in 47 multiple myeloma cell lines against the NCATS MIPE library collection: SKMM1_PLB cell viability assay (AID 1919863); settings: SKMM1 myeloma viability, CellTiter-Glo ATP, 48 h; viability: hits give low values; further: nearly all actives have a fitted effect of over 35% in size
Procedure, shortened: as §1

[7] = Quantitative High-Throughput drug screen in 47 multiple myeloma cell lines against the NCATS MIPE library collection: XG6_PLB cell viability assay (AID 1919865); further: nearly all actives have a fitted effect of over 40% in size
Procedure, shortened: as §1

[8] = Quantitative High-Throughput drug screen in 47 multiple myeloma cell lines against the NCATS MIPE library collection: XG1_PLB cell viability assay (AID 1919866); further: nearly all actives have a fitted effect of over 35% in size
Procedure, shortened: as §1

[9] = Quantitative High-Throughput drug screen in 47 multiple myeloma cell lines against the NCATS MIPE library collection: VP6_DJ cell viability assay (AID 1919867); further: nearly all actives have a fitted effect of over 40% in size
Procedure, shortened: as §1

[10] = Quantitative High-Throughput drug screen in 47 multiple myeloma cell lines against the NCATS MIPE library collection: PE2_PLB cell viability assay (AID 1919869); further: nearly all actives have a fitted effect of over 35% in size
Procedure, shortened: as §1

[11] = Quantitative High-Throughput drug screen in 47 multiple myeloma cell lines against the NCATS MIPE library collection: OPM2_DSMZ cell viability assay (AID 1919872); further: nearly all actives have a fitted effect of over 30% in size
Procedure, shortened: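 Luminescent ATP measurement with CellTiter-Glo gives viability, scaled between DMSO-only wells (100%) and media-only wells (0%). Cells, 500 per well, faced library compounds for 48 hours at 37C.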

[12] = Quantitative High-Throughput drug screen in 47 multiple myeloma cell lines against the NCATS MIPE library collection: KMS11_JCRBsus cell viability assay (AID 1919873); further: nearly all actives have a fitted effect of over 50% in size
Procedure, shortened: as §1

[13] = Quantitative High-Throughput drug screen in 47 multiple myeloma cell lines against the NCATS MIPE library collection: KMS28BM_JCRB cell viability assay (AID 1919874); further: nearly all actives have a fitted effect of over 35% in size
Procedure, shortened: as §1

[14] = Quantitative High-Throughput drug screen in 47 multiple myeloma cell lines against the NCATS MIPE library collection: OPM1_PLB cell viability assay (AID 1918989); further: nearly all actives have a fitted effect of over 40% in size
Procedure, shortened: as §1

[15] = Quantitative High-Throughput drug screen in 47 multiple myeloma cell lines against the NCATS MIPE library collection: PCM6_Riken cell viability assay (AID 1919870); further: nearly all actives have a fitted effect of over 30% in size
Procedure, shortened: as §1

[16] = Quantitative High-Throughput drug screen in 47 multiple myeloma cell lines against the NCATS MIPE library collection: RPMI8226_ATCC cell viability assay (AID 1919871); further: nearly all actives have a fitted effect of over 30% in size
Procedure, shortened: as §1

[17] = Quantitative High-Throughput drug screen in 47 multiple myeloma cell lines against the NCATS MIPE library collection: OCIMY7_PLB cell viability assay (AID 1918987); settings: OCI-MY7 myeloma viability, CellTiter-Glo ATP, 48 h; viability (% of DMSO): at 45.8 µM (top of the series); further: nearly all actives have a fitted effect of over 65% in size
Procedure, shortened: as §1

[18] = Quantitative High-Throughput drug screen in 47 multiple myeloma cell lines against the NCATS MIPE library collection: U266_ATCC cell viability assay (AID 1919864); further: nearly all actives have a fitted effect of over 35% in size
Procedure, shortened: as §1

[19] = Quantitative High-Throughput drug screen in 47 multiple myeloma cell lines against the NCATS MIPE library collection: UTMC2_PLB cell viability assay (AID 1919868); settings: CellTiter-Glo ATP luminescence, 48 h; viability (% of DMSO control): at 45.8 µM (top of the series); further: nearly all actives have a fitted effect of over 55% in size
Procedure, shortened: as §1

[20] = Quantitative High-Throughput drug screen in 47 multiple myeloma cell lines against the NCATS MIPE library collection: L363_DSMZ cell viability assay (AID 1918984); further: nearly all actives have a fitted effect of over 40% in size
Procedure, shortened: as §1
Potency means the concentration at half of the fitted maximal effect.

CN[C@H](CC(C)C)C(=O)N[C@H]1C(=O)N[C@@H](CC(N)=O)C(=O)N[C@@H]2C(=O)N[C@H]3C(=O)N[C@H](C(=O)N[C@H](C(=O)O)c4cc(O)cc(O)c4-c4cc3ccc4O)[C@H](O)c3ccc(c(Cl)c3)Oc3cc2cc(c3O[C@@H]2O[C@H](CO)[C@@H](O)[C@H](O)[C@@H]2O[C@H]2C[C@](C)(N)[C@H](O)[C@H](C)O2)Oc2ccc(cc2Cl)[C@H]1O
active: Potency [7] 18700 nM | Potency [9] 13200 nM
inactive: Potency [1] | Potency [2] | Potency [3] | Potency [4] | Potency [5] | viability [6] 122% | Potency [8] | Potency [10] | Potency [11] | Potency [12] | Potency [13]

Cc1nc(NC(=O)N2CCC[C@@H]2C(N)=O)sc1-c1ccnc(C(C)(C)C(F)(F)F)c1
inactive: Potency [15]
active: Potency [1] 1660 nM | Potency [2] 1480 nM | Potency [3] 296 nM | Potency [4] 1870 nM | Potency [5] 935 nM | Potency [14] 2960 nM | Potency [6] 6620 nM | Potency [7] 1870 nM | Potency [8] 3320 nM | Potency [10] 4690 nM | Potency [16] 3320 nM | Potency [11] 20900 nM | Potency [12] 166 nM | Potency [13] 1180 nM

C[C@@H](Oc1ccc2[nH]nc(C=Cc3cnn(CCO)c3)c2c1)c1c(Cl)cncc1Cl
active: Potency [1] 2640 nM | Potency [2] 20900 nM | Potency [3] 4180 nM | Potency [4] 209 nM | Potency [17] 148 nM | Potency [5] 6620 nM | Potency [6] 26400 nM | Potency [18] 23500 nM | Potency [7] 662 nM | Potency [9] 1320 nM | Potency [10] 148 nM | Potency [15] 4180 nM | Potency [11] 296 nM | Potency [12] 148 nM

COC1=C(OC)C(=O)C(CC=C(C)CCC=C(C)CCC=C(C)CCC=C(C)CCC=C(C)CCC=C(C)CCC=C(C)CCC=C(C)CCC=C(C)CCC=C(C)C)=C(C)C1=O
inactive: Potency [1] | Potency [2] | Potency [3] | Potency [17] | Potency [14] | viability [6] 99.4% | Potency [7] | Potency [10] | Potency [15]

CCn1c(=O)c2c(nc(C=Cc3ccc(OC)c(OC)c3)n2C)n(CC)c1=O
inactive: Potency [1] | Potency [2] | Potency [3] | viability [6] 123% | Potency [8] | Potency [19] | Potency [15] | Potency [12] | Potency [13]
active: Potency [10] 14800 nM

CCNC(=O)c1cc2c(-c3cc(OCCN4CCCC4)c(Cl)cc3Cl)nc(N)nc2s1
active: Potency [1] 2090 nM | Potency [3] 1870 nM | Potency [20] 418 nM | Potency [4] 1320 nM | Potency [17] 372 nM | Potency [5] 743 nM | Potency [14] 833 nM | Potency [6] 2350 nM | Potency [18] 1050 nM | Potency [7] 1660 nM | Potency [8] 833 nM | Potency [9] 743 nM | Potency [19] 1480 nM | Potency [10] 1660 nM | Potency [15] 743 nM | Potency [16] 1180 nM | Potency [11] 2960 nM | Potency [12] 590 nM | Potency [13] 1320 nM

COC(=O)[C@@H]1CC2=CC(=O)CC[C@]2(C)[C@@]23O[C@@H]2C[C@@]2(C)[C@H](CC[C@@]24CCC(=O)O4)[C@@H]13
inactive: Potency [1] | Potency [2] | Potency [3] | Potency [14] | Potency [7] | Potency [8] | Potency [10] | Potency [15] | Potency [16] | Potency [11] | Potency [12]

COc1ccc([C@@H]2CNC(=O)C2)cc1OC1CCCC1
inactive: Potency [1] | Potency [2] | Potency [16] | Potency [11] | Potency [12] | Potency [13]
active: Potency [14] 8330 nM | Potency [7] 1320 nM | Potency [9] 2350 nM | Potency [15] 1480 nM

OCC(O)C(O)C(O)CO (stereo not given)
inactive: Potency [1] | Potency [2] | Potency [20] | Potency [4] | Potency [17] | Potency [14] | Potency [7] | Potency [8] | Potency [10] | Potency [15] | Potency [11]

NC(=O)N1CCC(CC(=O)N2CCC([C@H]3c4ncc(Br)cc4CCc4cc(Cl)cc(Br)c43)CC2)CC1
active: Potency [1] 20900 nM | Potency [3] 18700 nM | Potency [20] 4180 nM | Potency [4] 20900 nM | Potency [17] 743 nM | Potency [5] 9350 nM | Potency [14] 23500 nM | Potency [6] 18700 nM | Potency [18] 18700 nM | Potency [7] 16600 nM | Potency [8] 5260 nM | Potency [9] 13200 nM | Potency [10] 14800 nM | Potency [15] 20900 nM | Potency [16] 16600 nM | Potency [12] 10500 nM | Potency [13] 20900 nM

O=C1NC(=O)C(=Cc2ccc3nccc(-c4ccncc4)c3c2)S1
active: Potency [1] 105 nM | Potency [3] 372 nM | Potency [20] 46.9 nM | Potency [4] 296 nM | Potency [17] 66.2 nM | Potency [5] 526 nM | Potency [14] 74.3 nM | Potency [6] 590 nM | Potency [18] 418 nM | Potency [7] 83.3 nM | Potency [8] 33.2 nM | Potency [9] 132 nM | Potency [19] 37.2 nM | Potency [10] 46.9 nM | Potency [15] 166 nM | Potency [16] 235 nM | Potency [12] 66.2 nM | Potency [13] 372 nM

CC(C)n1cnc2c(NCCc3ccc(O)cc3)nc(-c3csc4ccccc34)nc21
active: Potency [1] 7430 nM | Potency [2] 16600 nM | Potency [4] 20900 nM | Potency [17] 7430 nM | Potency [14] 23500 nM | Potency [6] 20900 nM | Potency [18] 2350 nM | Potency [7] 3720 nM | Potency [8] 3720 nM | Potency [9] 8330 nM | Potency [19] 10500 nM | Potency [15] 10500 nM | Potency [12] 18700 nM
